Compounds with a hit are over-represented: about 3.4% of the library has one in this group of screens.
FBW7 act: activators of human E3 ligase FBW7; AlphaScreen FBW7–phospho-cyclin E peptide binding, activator screen; Q969H0; hit rate 0.13% among 650,000; normalized activity (activation), % at 26.1 µM; in the data active = normalized activity above about 1.9%;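 note: purified mutant Fbw7 with reduced substrate affinity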
Target sequence (Q969H0 whole entry, looked up): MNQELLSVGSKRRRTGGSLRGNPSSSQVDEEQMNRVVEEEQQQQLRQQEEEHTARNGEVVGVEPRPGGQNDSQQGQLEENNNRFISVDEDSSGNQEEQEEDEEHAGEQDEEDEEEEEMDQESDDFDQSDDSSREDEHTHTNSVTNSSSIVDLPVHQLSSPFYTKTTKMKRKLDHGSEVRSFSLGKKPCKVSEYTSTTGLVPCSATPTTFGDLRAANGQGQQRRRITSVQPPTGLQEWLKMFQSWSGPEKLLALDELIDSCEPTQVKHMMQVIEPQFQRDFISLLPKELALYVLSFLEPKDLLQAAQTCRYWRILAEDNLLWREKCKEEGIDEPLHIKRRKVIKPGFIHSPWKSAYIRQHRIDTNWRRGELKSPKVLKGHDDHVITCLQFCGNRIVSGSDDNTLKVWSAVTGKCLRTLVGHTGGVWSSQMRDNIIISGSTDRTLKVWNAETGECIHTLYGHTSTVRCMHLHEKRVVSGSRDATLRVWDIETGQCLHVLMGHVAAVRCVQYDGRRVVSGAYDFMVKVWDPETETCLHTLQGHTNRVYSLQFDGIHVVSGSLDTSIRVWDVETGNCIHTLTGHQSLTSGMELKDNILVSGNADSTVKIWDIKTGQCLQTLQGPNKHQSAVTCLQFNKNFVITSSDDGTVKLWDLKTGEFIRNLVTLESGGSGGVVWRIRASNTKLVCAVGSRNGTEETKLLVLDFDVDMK
GPR151 ag: activators of human GPR151. activation, % at 11.2 µM. PathHunter beta-arrestin GPR151 cells, luminescence. hit rate 1% among 650,000; in the data active = activation above about 4.9%
MITF inh: blocks human microphthalmia-associated transcription factor. AlphaScreen MITF homodimerization, bead proximity signal. inhibition, % at 2.6 µM. hit rate 0.91% among 650,000; in the data active = inhibition above about 50%
TEAD-YAP inh: TEAD-YAP interaction inhibition; AID 1259422; HEK-TIYL cells, TEAD-Gal4/YAP UAS-luciferase luminescence; hit rate 1.4% among 640,000; inhibition, % at 9.12 µM; in the data active = inhibition above about 32%
Each line names hits and unclear results; the compound was inactive in the other large screens.

CCOc1ccccc1/C=N/Nc1ncnc2nc[nH]c12	none
O=S(=O)(c1cccs1)N1CCN(c2nc3c(F)cc(F)cc3s2)CC1	none
O=C(Nc1ccccc1C(=O)Nc1ccccc1)c1cccc(S(=O)(=O)Nc2ccccc2)c1	none
Oc1ccc(/C=N/Nc2ccc(Cl)nn2)c(O)c1O	MITF inh 103
CC1(C)CC(=O)C2=C(C1)NC(=S)NC2c1cccc(F)c1 (configuration not stated)	TEAD-YAP inh 52
Cc1nn(-c2ccccc2)c(C)c1/C=N/Nc1cccc(C(=O)O)c1	TEAD-YAP inh 42
c1cc(-n2cnc(N3CCOCC3)n2)ccc1Nc1ncc2ccc(-c3cn[nH]n3)cc2n1	TEAD-YAP inh 67.9
O=C(O)CCn1c(SCc2cc(=O)n3cc(Br)ccc3n2)nc2ccsc2c1=O	none
NS(=O)(=O)c1ccc(CCNC(=O)c2ccc([N+](=O)[O-])o2)cc1	none
COc1cccc(OC)c1CN1CCc2nnc(CNC(=O)c3ccccc3)n2CC1	none
CCN(CC)C(=O)C1CCCN(c2nc(Nc3ccc(Oc4ccccc4)cc3)c3ncn(C4CCCCC4)c3n2)C1 (configuration not stated)	FBW7 act 5.4
Cc1ccc2nc(NC(=O)CSCC(=O)O)sc2c1	TEAD-YAP inh 60
O=c1cc(CN2CCN(c3ccc(F)cc3)CC2)occ1OCc1ccccc1F	none
O=C(CCN1CCN(CCO)CC1)Nc1cccc(Cl)c1	none
COc1cccc(N2C(=O)/C(=C/C=C/c3ccco3)C(=O)NC2=S)c1	MITF inh 56.9
c1ccc(-n2cnc3c(NCc4nc5ccccc5[nH]4)nc(Nc4ccncc4)nc32)cc1	TEAD-YAP inh 73
CCOC(=O)c1c(N)sc(C(=O)Nc2ccccc2)c1C	TEAD-YAP inh 32
CC(C)N(CCNc1nc(-c2ccc(C(=O)NC3CC3)cc2)nc2c1ncn2Cc1ccc(C(F)(F)F)cc1)C(C)C	none
CCOc1ccc(S(=O)(=O)Nc2ccccc2Br)c2cccnc12	none
COc1ccc(-c2cnc3ccc(NC4CCOCC4)nn23)cc1OC	none
COc1ccc(CNC(=O)c2cc3c(C)nc4ccccc4c3o2)c(OC)c1	TEAD-YAP inh 34
COc1cc(/C=N/NC(=S)Nc2cccc(C(=O)O)c2)ccc1O	TEAD-YAP inh 32
O=C(NNC(=S)NCc1ccc(F)cc1)c1cc(Br)ccc1O	none
Cc1nnc(NC(=O)C2CCN(c3nc4ccccc4s3)CC2)s1	none
O=C(NC1=NCCS1)c1cc([N+](=O)[O-])ccc1N1CCCCC1	none
COc1cc(-c2ncnn2-c2sc3c(c2C#N)CCCCC3)ccc1O	TEAD-YAP inh 79
COc1ccc(-c2nnc(NC(=O)c3ccccc3Br)o2)cc1	none
Clc1ccccc1CSc1nn2cnnc2s1	TEAD-YAP inh 54.8
CN1CCN(c2ccc(-c3cccc(C(=O)NCc4nc5ccccc5[nH]4)c3)cc2)CC1	TEAD-YAP inh 68.0
COc1ccccc1N(CC(=O)NC(C(C)C)C(C)C)S(C)(=O)=O	none
NC(=O)c1ccc(-c2nc(NCCc3ccc(O)cc3)c3ncn(C4CCCCC4)c3n2)cc1	TEAD-YAP inh 44
O/C(=C\c1nncn1-c1ccccc1)c1ccc(O)cc1O	none
O=c1c(-c2ccc3c(c2)OCCCO3)coc2cc(O)ccc12	TEAD-YAP inh 75
Cc1onc(-c2ccccc2)c1C(=O)Nc1ncc([N+](=O)[O-])s1	TEAD-YAP inh 37.6
COc1cccc(C(=O)NC(c2ccco2)c2cc(Cl)c3cccnc3c2O)c1 (configuration not stated)	TEAD-YAP inh 79
COc1ccc(CCNC(=O)c2ccc3nc(Nc4ccc(-n5ccnc5)cc4)sc3c2)cc1	TEAD-YAP inh 62
CCOC(=O)c1cc(CC)sc1NC(=O)CC	none
Cc1cccc(/C=N/Nc2nncc3ccccc23)c1	TEAD-YAP inh 67.2
CC(C)(C)c1nnc(NC(=O)c2cccnc2Cl)s1	none
COc1ccc(-c2cccc(C(=O)NCc3nc4ccccc4[nH]3)c2)cc1	none
O=[N+]([O-])c1ccc(/C=N/Nc2nc(N3CCOCC3)nc(N3CCOCC3)n2)o1	none
Cc1cc2c(cc3c(=O)n(CC(=O)N4CCCC(C)C4)nc(C)n32)s1 (configuration not stated)	none
OCCCNc1ccc2ncc(-c3ccccc3F)n2n1	TEAD-YAP inh 56
O=C(O)c1cc(S(=O)(=O)Nc2ccc(O)cc2)ccc1O	none
COc1cccc(-n2c(SCC(=O)Nc3ccc(C(C)C)cc3)nc3n[nH]c(C)c3c2=N)c1	TEAD-YAP inh 36.9
Nc1c(C(=O)Nc2ccccc2)sc2nc3c(cc12)C(=O)CCC3	TEAD-YAP inh 32
Cc1cc(Cl)ccc1NC(=O)c1sc2ncn(Cc3cccc(F)c3)c(=O)c2c1C	none
COc1cc([N+](=O)[O-])ccc1NC(=S)NNC(=O)C1(C)CC1(Cl)Cl (configuration not stated)	none
CC(=O)Oc1ccc(/C=c2/sc3nc(=O)c(Cc4ccc(F)cc4)nn3c2=O)cc1	none
COC(=O)C1=CN(C)C=C(C(=O)OC)C1c1cccc(OCc2ccccc2)c1	none
O=C(Nc1ccc(F)cc1)N1CCC(CN2CCCC2)CC1	none
Cc1cc(C)c2nc3sc(C(=O)N4CCOCC4)c(N)c3cc2c1	TEAD-YAP inh 36.0
Cc1ccc(C2=N/C(=C\c3ccccc3OCc3ccccc3)C(=O)O2)cc1	TEAD-YAP inh 41
Oc1ccc(Br)cc1CN1CCN(Cc2c[nH]c3ccccc23)CC1	MITF inh 58
Cc1ccc(NC(=O)CSc2nnns2)c(C)c1	none
CC(C)N(C)C(=O)c1ccc(OC2CCN(C(=O)C3CC3)CC2)cc1	none
CCOC(=O)c1ccc(N2C(=O)/C(=C\c3ccco3)C(C(=O)OC)=C2C)cc1	MITF inh 67
CC(C)Cc1ccc(S(=O)(=O)Nc2ccc(Br)cn2)cc1	none
CCCCC1(CC(=O)Nc2ccc(F)cc2)C(=O)N(c2ccccc2)N(c2ccccc2)C1=O	FBW7 act 1.9
CCOc1ccc(Nc2nc(NCc3ccccc3)c3ccccc3n2)cc1	TEAD-YAP inh 33
COc1cccc(-c2nc(COC(=O)c3[nH]c(C)c(C(C)=O)c3C)cs2)c1	TEAD-YAP inh 44
COc1cccc(C(=O)N2CC(=O)Nc3ccccc32)c1	TEAD-YAP inh 42
Cc1ccc(C2=NC(C)(C)N=C2SCC(=O)Nc2ccc3c(c2)OCCO3)cc1	FBW7 act 3.7
COc1ccc(-c2nc(NCCc3ccc(O)cc3)c3ncn(C(C)C)c3n2)cc1	TEAD-YAP inh 61
Cc1ccc(S(=O)(=O)Nc2ccccc2C(=O)Nc2nc(-c3ccc(Br)s3)cs2)cc1	TEAD-YAP inh 53
C=CC1=C(C)C2=CC3=NC(=C(CC(=O)[O-])C4=NC(=C(C)C4=C([O-])[O-])C=c4[n-]c(c(C)c4CC)=CC1=N2)C(CCC(=O)[O-])C3C.C=CC1=C(C)C2=CC3=NC(=C(CC(=O)[O-])C4=NC(=C(C)C4=C([O-])[O-])C=c4[n-]c(c(C)c4CC)=CC1=N2)C(CCC(=O)[O-])C3C.[Cu+2].[Na+].[Na+].[Na+] (configuration not stated)	MITF inh 60
CC(=O)N1CC(C)Sc2cc(S(=O)(=O)NCCc3ccc(C)cc3)ccc21 (configuration not stated)	none
COc1cccc(-c2cnc(NCc3cccc(Cl)c3)n2C)c1	TEAD-YAP inh 41
